Potency data for two compounds are collected here from PubChem BioAssay AID720576 (National Center for Advancing Translational Sciences (NCATS), 2013).

The list shows a part of the results. Where a call stands in place of a potency, no number is given. Records with an inconclusive call do not appear. Active and inactive are the calls of the source. Calls follow the shape of the dose curve; as a rule, active = well fitted inhibition curve with a large enough effect; inconclusive = small, poorly fitted or top-dose-only effect; inactive = no such curve, though single readings can be large or run the other way.

This test is described as follows: qHTS Assay for Inhibitors of Hepatitis C Virus (HCV): Cytotoxicity Counterscreen for Cherry-picked Compounds. The source says: Hepatitis C virus (HCV) infects about 200 million people in the world. Many infected people progress to chronic liver disease including cirrhosis with a risk of developing liver cancer. To date, there is no effective vaccine for hepatitis C. Current therapy based on interferon is only effective in about half of the patients and is associated with significant adverse effects. The fraction of people with HCV who can complete a successful treatment is estimated to be no more than 10 percent. Recent development of direct-acting antivirals against HCV, such as protease and polymerase inhibitors, is promising but still requires combination with peginterferon and ribavirin for maximal efficacy. In addition, these agents are associated with high rate of resistance and many have significant side effects. Due to the lack of a culture system for infectious HCV, the search for new HCV drugs has been greatly hampered. […] High-throughput screening (HTS) with an infectious HCV system would cover the complete spectrum of potentially druggable targets in all stages of HCV lifecycle, and would have more biological relevance than other cell-based assays. […]
Cells were plated in a 1536-wel tissue culture grade plates at a final concentration of 1,000 cells/well (3 uL volume). […] The luminescence signal was read for 15 sec using the PerkinElmer ViewLux plate reader.
On the technique in general: qHTS replaces the single test concentration by a dilution series.
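Also: 44 h compound exposure; nearly all actives have a fitted effect of over 55% in size.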

For the compound `CC1=CC(=Cc2sc3ccccc3[n+]2C)C=C(C)O1`, the Potency was 7.05 µM (active). As for `CC[N+]1(C)CCCC(OC(=O)C(O)(c2ccccc2)c2ccccc2)C1` (configuration not stated), the entry is “inactive”.
